From PubChem BioAssay AID1159580 (chemical genetic matrix, 2015)
“And” between values parts separate entries of the source, which are not always exact repeats. Equal entries are not always repeated. Screen size: about 5,500 compounds; about 2,000 (36%) were called active. Another 18% or so got no clear call; they are omitted. Cut-off read from the data, not from the text of the source: active = normalized growth mostly below about 0.91 (no sharp cut-off); inconclusive = no clear call, values can overlap the other calls; inactive = mostly above about 0.92. The list shows a part of the results.

Experiment: chemical genetic growth profiling, strain panel (AID 1159580);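 note: tested at 20 µM; growth read once vehicle control cultures reached saturation at 30 °C; 1 = growth at the plate median or of vehicle wells; lower values mean less growth of the strain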
Details: S. cerevisiae deletion strains, growth OD

Measured: normalized growth

COC(=O)[C@@H]1OC(=O)C2OC23[C@@]1(C)CCC1[C@]2(C)C(C[C@@H](O)[C@]13C)C(C)(C)[C@H](OC(C)=O)C[C@@H]2OC(C)=O (stereo not given in full)
inactive: locus YAL021C, strain ccr4, active compounds read low 1 | locus YAL026C, strain drs2, active compounds read low 1.01 | locus YAL030W, strain snc1, active compounds read low 1 | locus YBL061C, strain skt5, active compounds read low 1 | locus YBR009C, strain hhf1, active compounds read low 1.03 | locus YBR021W, strain FUR4, active compounds read low 0.993 | locus YBR023C, strain chs3, active compounds read low 0.997 | locus YBR171W, strain sec66, active compounds read low 0.995 | locus YBR229C, strain ROT2, active compounds read low 1.01 | locus YBR231C, strain swc5, active compounds read low 1.01 | locus YBR279W, strain paf1, active compounds read low 1 | locus YCL011C, strain gbp2, active compounds read low 1.01 | locus YCL016C, strain dcc1, active compounds read low 1 | locus YCL029C, strain bik1, active compounds read low 1.01 | locus YCL069W, strain vba3, active compounds read low 0.996 | locus YCR088W, strain abp1, active compounds read low 0.991 | locus YDL005C, strain med2, active compounds read low 0.987 | locus YDL035C, strain GPR1, active compounds read low 1.05 | locus YDL040C, strain nat1, active compounds read low 1 | locus YDL074C, strain BRE1, active compounds read low 1.06 | locus YDL101C, strain DUN1, active compounds read low 1.02 | locus YDL134C, strain PPH21, active compounds read low 1.02 | locus YDL185W, strain tfp1, active compounds read low 1.01 | locus YDL192W, strain arf1, active compounds read low 1.01 | locus YDR001C, strain nth1, active compounds read low 0.997 | locus YDR069C, strain doa4, active compounds read low 1.01 | locus YDR101C, strain arx1, active compounds read low 1.03 | locus YDR137W, strain rgp1, active compounds read low 1.03 | locus YDR150W, strain NUM1, active compounds read low 1.01 | locus YDR159W, strain sac3, active compounds read low 0.985 | locus YDR162C, strain NBP2, active compounds read low 1.03 | locus YDR195W, strain ref2 0.988 | locus YDR297W, strain sur2, active compounds read low 0.989 | locus YDR318W, strain mcm21, active compounds read low 0.995 | locus YDR334W, strain swr1, active compounds read low 1 | locus YDR335W, strain msn5, active compounds read low 1 | locus YDR388W, active compounds read low 1.01 | locus YDR392W, strain spt3, active compounds read low 1.01 | locus YDR502C, strain sam2, active compounds read low 1 | locus YEL003W, strain gim4, active compounds read low 1 | locus YEL037C, strain rad23, active compounds read low 1 | locus YEL061C, strain CIN8 (second series), active compounds read low 0.986 | locus YEL061C, strain CIN8, active compounds read low 1.01 | locus YER015W, strain faa2, active compounds read low 0.994 | locus YER016W, strain bim1, active compounds read low 1 | locus YER110C, active compounds read low 0.995 | locus YER111C, strain swi4, active compounds read low 1 | locus YER155C, strain BEM2 (second series), active compounds read low 1.01 | locus YER155C, strain BEM2, active compounds read low 0.989 | locus YER167W, strain BCK2, active compounds read low 1.02 | locus YFR010W, strain ubp6, active compounds read low 1.02 | locus YGL078C, strain dbp3, active compounds read low 1.01 | locus YGL086W, strain mad1, active compounds read low 0.996 | locus YGL167C, strain pmr1, active compounds read low 1 | locus YGL173C, strain kem1, active compounds read low 1 | locus YGL227W, strain vid30, active compounds read low 1.01 | locus YGL240W, strain doc1, active compounds read low 1 | locus YGL248W, strain PDE1, active compounds read low 1.01 | locus YGL253W, strain hxk2, active compounds read low 1.01 | locus YGR135W, strain pre9, active compounds read low 0.971 | locus YGR252W, strain gcn5, active compounds read low 0.966 | locus YHR013C, strain ard1, active compounds read low 0.989 | locus YHR027C, strain rpn1, active compounds read low 1 | locus YHR030C, strain SLT2, active compounds read low 0.998 | locus YHR079C, strain IRE1 (second series), active compounds read low 1 | locus YHR079C, strain IRE1, active compounds read low 1.01 | locus YHR094C, strain hxt1, active compounds read low 1.01 | locus YHR129C, strain ARP1, active compounds read low 0.999 | locus YHR142W, strain chs7, active compounds read low 1 | locus YHR200W, strain rpn10, active compounds read low 1.01 | locus YIL066C, strain RNR3, active compounds read low 1.03 | locus YIL073C, strain SPO22, active compounds read low 1.03 | locus YIL125W, strain kgd1, active compounds read low 0.997 | locus YIR030C, strain dcg1, active compounds read low 0.992 | locus YJL092W, strain hpr5, active compounds read low 0.997 | locus YJL095W, strain BCK1 (second series), active compounds read low 0.989 | locus YJL095W, strain BCK1, active compounds read low 1 and 0.991 | locus YJL115W, strain asf1, active compounds read low 0.995 | locus YJL129C, strain trk1, active compounds read low 0.995 | locus YJL134W, strain LCB3, active compounds read low 1.01 | locus YJL154C, strain vps35, active compounds read low 1.01 | locus YJL164C, strain tpk1, active compounds read low 1.02 | locus YJL166W, strain qcr8, active compounds read low 1.01 | locus YJL168C, strain set2, active compounds read low 0.998 | locus YJL187C, strain SWE1 (second series), active compounds read low 1 | locus YJL187C, strain SWE1, active compounds read low 1.01 | locus YJR066W, strain TOR1, active compounds read low 0.913 | locus YKL009W, strain mrt4, active compounds read low 0.998 | locus YKL068W, active compounds read low 1 | locus YKL085W, strain MDH1 (second series), active compounds read low 0.999 | locus YKL085W, strain MDH1, active compounds read low 0.999 | locus YKL160W, strain elf1, active compounds read low 1 | locus YKL190W, strain CNB1, active compounds read low 1.01 | locus YKR001C, strain vps1, active compounds read low 1.01 | locus YKR026C, strain gcn3, active compounds read low 0.993 | locus YKR091W, strain srl3, active compounds read low 0.999 | locus YLL001W, strain dnm1, active compounds read low 1.01 | locus YLL026W, active compounds read low 0.998 | locus YLL041C, strain sdh2, active compounds read low 0.995 | locus YLR027C, strain aat2, active compounds read low 1.01 | locus YLR039C, strain RIC1, active compounds read low 1.12 | locus YLR058C, strain SHM2, active compounds read low 1.02 | locus YLR102C, strain apc9, active compounds read low 1 | locus YLR113W, strain HOG1, active compounds read low 1.08 | locus YLR221C, strain rsa3, active compounds read low 0.999 | locus YLR258W, strain gsy2, active compounds read low 1.01 | locus YLR262C, strain YPT6 (second series), active compounds read low 0.997 | locus YLR268W, strain sec22, active compounds read low 1.02 | locus YLR320W, strain mms22, active compounds read low 1 | locus YLR330W, strain CHS5, active compounds read low 1.01 | locus YLR342W, strain FKS1, active compounds read low 1 | locus YLR357W, strain rsc2, active compounds read low 0.969 | locus YLR370C, strain arc18, active compounds read low 1.01 | locus YLR371W, strain rom2, active compounds read low 0.988 | locus YLR384C, strain iki3, active compounds read low 0.988 | locus YLR418C, strain cdc73, active compounds read low 0.972 | locus YML016C, strain PPZ1, active compounds read low 1.01 | locus YML032C, strain rad52, active compounds read low 1.01 | locus YML120C, strain ndi1, active compounds read low 0.994 | locus YML124C, strain tub3, active compounds read low 0.987 | locus YMR058W, strain fet3, active compounds read low 1.01 | locus YMR078C, strain ctf18, active compounds read low 1 | locus YMR125W, strain sto1, active compounds read low 0.987 | locus YMR129W, active compounds read low 0.996 | locus YMR205C, strain PFK2, active compounds read low 1.01 | locus YMR223W, strain ubp8, active compounds read low 0.985 | locus YMR231W, strain pep5, active compounds read low 0.994 | locus YMR307W, strain GAS1, active compounds read low 0.996 | locus YNL067W, strain RPL9B, active compounds read low 1.01 | locus YNL071W, strain lat1, active compounds read low 0.997 | locus YNL183C, strain NPR1, active compounds read low 0.95 | locus YNL209W, strain ssb2, active compounds read low 1.01 | locus YNL233W, strain BNI4, active compounds read low 1.01 | locus YNL248C, strain rpa49, active compounds read low 0.997 | locus YNL250W, strain rad50, active compounds read low 1 | locus YNL271C, strain bni1, active compounds read low 1.01 | locus YNL298W, strain CLA4, active compounds read low 1.01 | locus YNL307C, strain MCK1, active compounds read low 1.01 | locus YNL322C, strain KRE1 (second series), active compounds read low 0.998 | locus YNL322C, strain KRE1, active compounds read low 1.02 | locus YNR049C, strain mso1, active compounds read low 0.988 | locus YNR052C, strain pop2, active compounds read low 0.996 | locus YOL012C, strain htz1 0.946 | locus YOL147C, strain pex11, active compounds read low 0.998 | locus YOR001W, strain rrp6, active compounds read low 1.03 | locus YOR061W, strain CKA2, active compounds read low 1.02 | locus YOR069W, strain VPS5, active compounds read low 1.01 | locus YOR070C, strain gyp1, active compounds read low 1 | locus YOR080W, strain dia2, active compounds read low 1.01 | locus YOR083W, strain WHI5, active compounds read low 1 | locus YOR106W, strain vam3, active compounds read low 1.02 | locus YOR136W, strain idh2, active compounds read low 0.989 | locus YOR144C, strain elg1, active compounds read low 1.01 | locus YOR184W, strain ser1, active compounds read low 1.01 | locus YOR231W, strain MKK1, active compounds read low 1.01 | locus YOR265W, strain rbl2, active compounds read low 0.983 | locus YOR270C, strain vph1, active compounds read low 1.02 | locus YOR290C, strain snf2, active compounds read low 1 | locus YOR316C, strain cot1, active compounds read low 1 | locus YPL051W, strain arl3, active compounds read low 1.01 | locus YPL055C, strain LGE1, active compounds read low 1.03 | locus YPL078C, strain atp4, active compounds read low 1.01 | locus YPL106C, strain sse1, active compounds read low 0.999 | locus YPL240C, strain hsp82, active compounds read low 1 | locus YPL256C, strain CLN2, active compounds read low 1.01 | locus YPR119W, strain clb2, active compounds read low 1 | locus YPR141C, strain kar3, active compounds read low 1 | locus YPR163C, strain tif3, active compounds read low 1.01 | locus YPR167C, strain met16, active compounds read low 1 | strain wtn01, active compounds read low 1
